In PubChem BioAssay:
The source made the active and inactive calls.

Assays:
[1] = system: PRMT1 (protein arginine N-methyltransferase 1); assay: small molecules binding arginine methyltransferase PRMT1 – biochemical, small-molecule microarray, 635 nm fluorescence, primary screen (AID 1088); details: higher = more signal;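 note: binding of Prmt1 protein to compounds spotted on small-molecule microarray slides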
[2] = growth effects on S. cerevisiae YJM789 – YJM789 clinical isolate, OD600, 24 h, basal, primary screen (AID 1089); details: higher = more signal, called active from +8 up or from −8 down;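 note: growth of clinical yeast isolate S. cerevisiae YJM 789 seeded 1000 cells per well; test concentration not given here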
[3] = S. pombe growth modifiers, basal conditions – strain 972, OD600, 24 h, no modulator, primary screen (AID 1090);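 note: basal condition with compound alone and no growth modifier present; test concentration not given here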; details: S. pombe 972 growth, higher = more signal, called active from +8 up or from −8 down
[4] = budding yeast growth modifiers under rapamycin – strain BY4716, OD600, 96 h, primary screen (AID 1091); note: test concentration not given here; details: S. cerevisiae BY4716 + rapamycin, higher = more signal, called active from +8 up or from −8 down
[5] = target: Torsin-1A-interacting protein 2 (Homo sapiens) (UniProt Q8NFQ8); assay: small molecules binding lysate-expressed LULL1 – cell lysate, human LULL1 lysate, 635/667 nm fluorescence, primary screen (AID 1092); details: small-molecule microarray, hLULL1 lysate binding, 635 nm fluorescence; higher = more signal;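 note: probe is lysate of COS7 cells overexpressing human LULL1; score merges per-feature 667 nm fluorescence with signal-to-noise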
[6] = optical density change of DRC41 E. coli – strain DRC41, OD650, 24 h, E. coli filamentation project, primary screen (AID 1093);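 note: MC1000 strain lacking acrAB efflux and sulA so SOS filamentation is blocked; test concentration not given here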; details: E. coli DRC41 growth, higher = more signal, called active from +8 up or from −8 down
[7] = probe aLefty2 binding to arrayed compounds – biochemical, biotinylated probe, 635/667 nm fluorescence, primary screen (AID 1094); details: small-molecule microarray, higher = more signal;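 note: score merges spot fluorescence near 667 nm with spot signal-to-noise ratio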
[8] = system: Noggin (protein binding on small-molecule microarray); assay: small molecules binding Noggin protein – biochemical, 635/667 nm fluorescence, primary screen (AID 1095); details: 635 nm fluorescence, higher = more signal;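 note: score merges 667 nm feature fluorescence with signal to noise over triplicate slides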
[9] = target: Neurogenic locus notch homolog protein 3 (Homo sapiens) (UniProt Q9UM47); assay: small molecules binding NOTCH3 protein – biochemical, 635/667 nm fluorescence, primary screen (AID 1096); details: small-molecule microarray, 635 nm fluorescence, higher = more signal
[10] = probe aEGFR binding to arrayed compounds – biochemical, biotinylated probe, 635/667 nm fluorescence, primary screen (AID 1097); details: small-molecule microarray, higher = more signal;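 note: probe is a biotinylated anti-EGFR antibody binding compounds printed on slides; score combines fluorescence near 667 nm and signal to noise of each spot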
[11] = system: Plasmodium falciparum Sir2 (PF13_0152, Sir2A); assay: Plasmodium falciparum Sir2A binding compounds – biochemical, small-molecule microarray, 635 nm fluorescence, primary screen (AID 1098); details: fluorescence 635 nm, higher = more signal;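 note: score merges spot fluorescence intensity with its signal-to-noise ratio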
[12] = probe aDKK1 binding to arrayed compounds – biochemical, biotinylated probe, 635/667 nm fluorescence, primary screen (AID 1099); details: small-molecule microarray, higher = more signal;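 note: score merges 667nm spot fluorescence with signal to noise across triplicate slides; reference of the scale not given here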
[13] = probe aCHRDL2 binding to arrayed compounds – biochemical, biotinylated probe, 635/667 nm fluorescence, primary screen (AID 1100); details: small-molecule microarray, higher = more signal
[14] = change in splice reporter luminescence, either direction, cell-based, HEK293, spliceosome inhibition project, primary screen (AID 1101); details: HEK293 splicing luciferase reporter, 24 h, higher = more signal, called active from +8 up or from −8 down;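 note: HEK293 cells carrying a splicing-competent luciferase reporter gene; test concentration not given here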
[15] = target: Fibroblast growth factor 10 (Homo sapiens) (UniProt O15520); assay: compounds binding fibroblast growth factor 10 – biochemical, small-molecule microarray, 635 nm fluorescence, primary screen (AID 1102); details: FGF10 binding, fluorescence 635 nm, higher = more signal
[16] = system: glycogen synthase kinase-3 (GSK3A per assay name; protocol says GSK3B); assay: compounds binding glycogen synthase kinase-3 – biochemical, small-molecule microarray, 635 nm fluorescence, GSK3A, primary screen (AID 1103); details: fluorescence 635 nm, higher = more signal; note: the record names both GSK3A and GSK3B
[17] = target: Epidermal growth factor receptor (Homo sapiens) (UniProt P00533); assay: compounds binding epidermal growth factor receptor – biochemical, small-molecule microarray, 635 nm fluorescence, primary screen (AID 1104); details: EGFR binding, higher = more signal;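 note: score merges 667 nm emission intensity with spot signal to noise over triplicate slides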
[18] = target: Follistatin-related protein 3 (Homo sapiens) (UniProt O95633); assay: compounds binding follistatin-related protein 3 – biochemical, small-molecule microarray, 635 nm fluorescence, primary screen (AID 1105); details: FSTL3 binding, higher = more signal;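 note: score merges emission near 667 nm and signal to noise per printed spot across three slides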
[19] = target: Dickkopf-related protein 1 (Homo sapiens) (UniProt O94907); assay: small molecules binding DKK1 protein – biochemical, small-molecule microarray, 635 nm fluorescence scan, primary screen (AID 1106); details: higher = more signal;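 note: score merges emission near 667 nm with signal to noise over three replicate slides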
[20] = system: Inhibin beta A chain (activin A); assay: small molecules binding activin A – biochemical, small-molecule microarray, 635 nm fluorescence scan, primary screen (AID 1107); details: INHBA, higher = more signal;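 note: mouse activin A protein probed at 4.33 µg/mL on printed slides; score merges bound-protein fluorescence near 667 nm with spot signal-to-noise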

Chain of Dickkopf-related protein 1 (Homo sapiens) (O94907 whole entry, looked up): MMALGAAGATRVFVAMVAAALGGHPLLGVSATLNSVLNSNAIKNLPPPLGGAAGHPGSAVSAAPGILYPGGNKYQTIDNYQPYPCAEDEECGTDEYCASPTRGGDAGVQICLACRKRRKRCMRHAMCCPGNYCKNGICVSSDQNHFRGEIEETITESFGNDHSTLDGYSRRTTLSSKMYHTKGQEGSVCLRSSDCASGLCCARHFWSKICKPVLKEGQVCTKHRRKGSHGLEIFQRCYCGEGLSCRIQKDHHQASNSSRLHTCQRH
Chain of Follistatin-related protein 3 (Homo sapiens) (O95633 whole entry, looked up): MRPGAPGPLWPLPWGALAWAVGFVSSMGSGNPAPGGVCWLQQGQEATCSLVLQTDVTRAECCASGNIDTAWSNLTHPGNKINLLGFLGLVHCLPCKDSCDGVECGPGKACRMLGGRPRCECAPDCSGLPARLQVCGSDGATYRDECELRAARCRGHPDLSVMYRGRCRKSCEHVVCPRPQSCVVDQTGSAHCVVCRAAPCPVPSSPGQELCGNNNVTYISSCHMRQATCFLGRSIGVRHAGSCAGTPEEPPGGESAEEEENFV
Chain of Neurogenic locus notch homolog protein 3 (Homo sapiens) (Q9UM47 whole entry, looked up): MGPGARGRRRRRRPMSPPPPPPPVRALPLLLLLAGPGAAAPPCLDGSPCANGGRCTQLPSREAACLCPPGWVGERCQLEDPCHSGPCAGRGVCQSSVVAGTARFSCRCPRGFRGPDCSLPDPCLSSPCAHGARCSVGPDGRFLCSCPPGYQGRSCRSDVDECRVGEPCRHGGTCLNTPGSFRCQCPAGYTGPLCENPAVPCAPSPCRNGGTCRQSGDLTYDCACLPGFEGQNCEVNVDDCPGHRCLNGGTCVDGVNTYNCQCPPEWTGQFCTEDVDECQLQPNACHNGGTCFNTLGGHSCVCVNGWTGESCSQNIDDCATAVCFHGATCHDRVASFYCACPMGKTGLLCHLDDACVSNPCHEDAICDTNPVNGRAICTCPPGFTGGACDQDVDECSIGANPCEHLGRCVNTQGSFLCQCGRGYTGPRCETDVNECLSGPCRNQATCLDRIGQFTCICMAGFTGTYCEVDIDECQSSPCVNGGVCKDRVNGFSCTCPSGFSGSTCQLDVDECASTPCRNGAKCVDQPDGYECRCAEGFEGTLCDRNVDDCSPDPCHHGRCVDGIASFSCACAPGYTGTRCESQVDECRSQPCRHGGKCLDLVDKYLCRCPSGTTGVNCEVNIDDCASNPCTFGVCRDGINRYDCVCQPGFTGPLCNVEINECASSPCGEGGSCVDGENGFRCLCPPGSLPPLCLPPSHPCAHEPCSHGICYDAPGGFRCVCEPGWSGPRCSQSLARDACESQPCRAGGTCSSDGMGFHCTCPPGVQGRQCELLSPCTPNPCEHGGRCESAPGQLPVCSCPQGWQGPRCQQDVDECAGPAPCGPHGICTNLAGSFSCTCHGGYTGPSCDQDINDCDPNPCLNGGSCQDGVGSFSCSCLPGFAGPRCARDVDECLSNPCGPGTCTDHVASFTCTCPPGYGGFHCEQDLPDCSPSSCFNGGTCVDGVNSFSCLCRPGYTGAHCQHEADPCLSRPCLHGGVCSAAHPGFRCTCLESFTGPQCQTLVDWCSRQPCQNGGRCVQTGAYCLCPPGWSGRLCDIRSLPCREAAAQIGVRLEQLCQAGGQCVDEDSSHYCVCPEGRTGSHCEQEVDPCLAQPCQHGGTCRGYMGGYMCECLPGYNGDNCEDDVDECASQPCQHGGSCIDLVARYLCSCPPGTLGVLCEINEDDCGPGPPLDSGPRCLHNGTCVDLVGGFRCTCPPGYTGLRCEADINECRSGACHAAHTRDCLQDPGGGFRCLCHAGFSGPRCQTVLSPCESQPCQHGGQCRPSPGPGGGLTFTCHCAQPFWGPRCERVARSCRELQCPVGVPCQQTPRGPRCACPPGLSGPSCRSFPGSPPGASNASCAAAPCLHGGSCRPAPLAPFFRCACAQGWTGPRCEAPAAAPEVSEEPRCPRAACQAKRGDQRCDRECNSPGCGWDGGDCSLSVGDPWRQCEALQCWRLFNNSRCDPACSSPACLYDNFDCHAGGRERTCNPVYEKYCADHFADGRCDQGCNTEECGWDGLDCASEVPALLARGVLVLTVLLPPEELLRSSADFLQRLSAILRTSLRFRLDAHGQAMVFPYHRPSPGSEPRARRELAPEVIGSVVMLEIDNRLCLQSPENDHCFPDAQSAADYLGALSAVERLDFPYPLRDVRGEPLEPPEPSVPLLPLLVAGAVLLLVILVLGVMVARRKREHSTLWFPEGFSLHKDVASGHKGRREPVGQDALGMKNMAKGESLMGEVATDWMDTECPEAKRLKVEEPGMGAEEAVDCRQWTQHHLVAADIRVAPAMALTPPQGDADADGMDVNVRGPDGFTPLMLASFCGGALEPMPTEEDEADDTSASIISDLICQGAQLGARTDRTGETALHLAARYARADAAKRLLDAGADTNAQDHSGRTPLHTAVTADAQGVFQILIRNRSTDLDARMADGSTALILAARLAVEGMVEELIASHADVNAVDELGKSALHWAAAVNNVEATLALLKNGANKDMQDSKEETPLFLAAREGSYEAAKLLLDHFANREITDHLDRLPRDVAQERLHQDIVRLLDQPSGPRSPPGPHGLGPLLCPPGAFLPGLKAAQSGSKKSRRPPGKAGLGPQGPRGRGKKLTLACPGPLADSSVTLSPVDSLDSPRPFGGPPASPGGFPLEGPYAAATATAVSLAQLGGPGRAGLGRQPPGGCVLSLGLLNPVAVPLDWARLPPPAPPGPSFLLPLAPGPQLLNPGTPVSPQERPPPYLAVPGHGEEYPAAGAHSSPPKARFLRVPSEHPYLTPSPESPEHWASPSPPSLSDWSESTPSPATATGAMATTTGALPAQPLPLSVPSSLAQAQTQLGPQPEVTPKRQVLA
Chain of Epidermal growth factor receptor (Homo sapiens) (P00533 whole entry, looked up): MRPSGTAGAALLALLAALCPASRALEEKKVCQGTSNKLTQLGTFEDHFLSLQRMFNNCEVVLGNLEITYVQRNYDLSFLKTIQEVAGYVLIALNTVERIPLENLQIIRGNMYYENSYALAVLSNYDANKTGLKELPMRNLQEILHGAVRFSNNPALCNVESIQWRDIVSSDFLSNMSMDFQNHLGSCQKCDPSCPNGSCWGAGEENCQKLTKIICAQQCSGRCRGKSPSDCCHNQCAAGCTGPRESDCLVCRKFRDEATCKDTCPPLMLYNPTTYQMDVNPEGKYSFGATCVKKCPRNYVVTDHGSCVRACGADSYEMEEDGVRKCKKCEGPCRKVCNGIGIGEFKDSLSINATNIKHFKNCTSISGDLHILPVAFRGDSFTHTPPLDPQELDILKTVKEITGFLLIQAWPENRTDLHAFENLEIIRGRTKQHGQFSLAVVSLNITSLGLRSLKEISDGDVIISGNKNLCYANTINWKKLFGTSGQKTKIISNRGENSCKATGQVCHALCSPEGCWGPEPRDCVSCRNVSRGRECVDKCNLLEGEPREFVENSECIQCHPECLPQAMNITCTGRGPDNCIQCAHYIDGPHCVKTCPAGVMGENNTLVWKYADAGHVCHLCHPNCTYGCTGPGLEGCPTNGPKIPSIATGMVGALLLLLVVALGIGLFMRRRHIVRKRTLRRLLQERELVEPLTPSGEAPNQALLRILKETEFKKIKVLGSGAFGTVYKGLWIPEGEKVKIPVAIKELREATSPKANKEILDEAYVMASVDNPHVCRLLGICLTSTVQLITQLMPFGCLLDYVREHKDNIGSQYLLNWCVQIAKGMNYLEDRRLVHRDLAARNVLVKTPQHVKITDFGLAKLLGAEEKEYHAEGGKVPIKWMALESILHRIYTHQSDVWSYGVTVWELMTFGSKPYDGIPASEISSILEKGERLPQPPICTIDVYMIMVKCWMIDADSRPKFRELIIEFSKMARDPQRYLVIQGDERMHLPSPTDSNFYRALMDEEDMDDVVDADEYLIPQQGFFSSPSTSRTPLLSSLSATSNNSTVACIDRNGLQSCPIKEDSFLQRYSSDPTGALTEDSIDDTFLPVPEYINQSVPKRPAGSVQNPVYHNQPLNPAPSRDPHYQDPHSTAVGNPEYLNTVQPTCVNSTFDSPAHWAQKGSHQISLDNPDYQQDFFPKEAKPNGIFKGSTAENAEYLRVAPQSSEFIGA
Chain of Torsin-1A-interacting protein 2 (Homo sapiens) (Q8NFQ8 whole entry, looked up): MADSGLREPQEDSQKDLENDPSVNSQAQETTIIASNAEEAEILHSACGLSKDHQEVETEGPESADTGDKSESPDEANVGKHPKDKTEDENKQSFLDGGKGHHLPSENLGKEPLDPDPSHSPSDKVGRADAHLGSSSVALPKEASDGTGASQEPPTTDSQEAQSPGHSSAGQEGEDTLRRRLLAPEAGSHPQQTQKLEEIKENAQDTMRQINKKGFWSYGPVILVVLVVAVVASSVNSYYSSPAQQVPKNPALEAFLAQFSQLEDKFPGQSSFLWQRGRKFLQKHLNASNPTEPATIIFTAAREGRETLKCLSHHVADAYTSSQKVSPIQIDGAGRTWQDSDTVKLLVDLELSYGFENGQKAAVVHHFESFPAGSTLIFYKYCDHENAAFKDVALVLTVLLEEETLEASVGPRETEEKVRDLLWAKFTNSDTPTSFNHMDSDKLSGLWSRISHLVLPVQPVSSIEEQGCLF
Chain of Fibroblast growth factor 10 (Homo sapiens) (O15520 whole entry, looked up): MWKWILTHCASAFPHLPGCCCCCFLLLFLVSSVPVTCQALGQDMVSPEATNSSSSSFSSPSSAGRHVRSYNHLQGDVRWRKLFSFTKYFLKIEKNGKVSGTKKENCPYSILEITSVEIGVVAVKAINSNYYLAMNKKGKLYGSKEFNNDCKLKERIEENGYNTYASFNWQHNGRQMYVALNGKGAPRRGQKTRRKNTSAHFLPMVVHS

| Compound | composite z-score [1] | z-score [2] | z-score [3] | z-score [4] | composite z-score [5] | z-score [6] | composite z-score [7] | composite z-score [8] | composite z-score [9] | composite z-score [10] | composite z-score [11] | composite z-score [12] | composite z-score [13] | z-score [14] | composite z-score [15] | composite z-score [16] | composite z-score [17] | composite z-score [18] | composite z-score [19] | composite z-score [20] |
| --- | --- | --- | --- | --- | --- | --- | --- | --- | --- | --- | --- | --- | --- | --- | --- | --- | --- | --- | --- | --- |
| O=C1C[C@@H](O)[C@@H](O)[C@@H]2[C@@H]3C(=O)N(C[C@@H]4CCCO4)C(=O)[C@@H]3CC[C@H]12 | 0.578 | 0.788 (inactive) | -0.563 (inactive) | 0.672 (inactive) | 0.493 | 0.701 (inactive) | -0.108 | 0.394 | 0.652 | -0.0118 | 0.379 | -0.273 | -0.577 | 0.32 (inactive) | 0.508 | 0.671 | 0.531 | 0.601 | 0.542 | -0.161 |
| C=C(C)C(=O)OCC1CN2[C@@H](CC[C@@H](C)[C@@H]2c2ccc(Br)cc2)C(=O)O1 (stereo not given in full) | 0.855 | 0.275 (inactive) | -0.369 (inactive) | -0.427 (inactive) | 0.734 | -0.166 (inactive) | -0.118 | 0.172 | 0.947 | -0.128 | 0.299 | -0.201 | -0.118 | 0.411 (inactive) | 0.237 | 0.363 | -0.202 | 0.0267 | 0.147 | -0.0608 |
| CCN1C(=O)[C@H]2[C@H]3[C@H](O)[C@H](O)CC(=NO[C@@H](C)c4cn([C@H](CO)Cc5ccccc5)nn4)[C@@H]3CC[C@H]2C1=O | 1.14 | 0.149 (inactive) | 0.718 (inactive) | 0.726 (inactive) | 1.28 | 0.194 (inactive) | -0.264 | 0.387 | 0.988 | 0.0346 | 0.774 | 0.262 | -0.426 | 0.358 (inactive) | 0.792 | 0.92 | 0.182 | 1.14 | 0.692 | -1.1 |
| C[C@H](ON=C1[C@H]2CCn3c(=O)n(-c4ccccc4)c(=O)n3[C@H]2[C@H](O)[C@@H]2O[C@H]12)c1cn([C@H](CO)Cc2ccccc2)nn1 | 0.171 | -0.915 (inactive) | -0.348 (inactive) | -0.173 (inactive) | 0.664 | 0.547 (inactive) | -0.175 | 0.222 | 0.518 | 0.0544 | -0.0041 | -0.15 | -0.519 | -0.421 (inactive) | 0.513 | 0.266 | 0.377 | 0.659 | 0.559 | 0.437 |
| CCOC(=O)[C@H](CC(C)C)NC(=O)CCC1CC(OC(=O)NCCc2ccc(F)cc2)CC2(CCCC(COC(=O)NCC3CCCCC3)O2)O1 (stereo not given in full) | 0.49 | -0.808 (inactive) | 0.541 (inactive) | 1.23 (inactive) | 1.12 | -0.61 (inactive) | -0.231 | 0.266 | 0.291 | 0.0069 | 0.0149 | -0.227 | -0.283 | -0.152 (inactive) | 0.953 | 0.293 | 0.432 | 0.8 | 0.479 | -0.174 |
| CCOC(=O)[C@H](CC(C)C)NC(=O)CCC1CC(OC(=O)NCc2ccc3c(c2)OCO3)CC2(CCCC(COC(=O)NCc3cccc(C(F)(F)F)c3)O2)O1 (stereo not given in full) | 0.312 | 0.518 (inactive) | 0.486 (inactive) | 1.29 (inactive) | 0.851 | -0.772 (inactive) | -0.154 | 0.184 | 0.082 | -0.171 | 0.15 | -0.229 | -0.031 | -0.235 (inactive) | 0.418 | -0.319 | 0.242 | 0.395 | 0.355 | 0.348 |
| CC(C)=CCCC(C)=CCON=C1C[C@@H](O)[C@@H](O)[C@@H]2[C@@H]3C(=O)N(c4cccc(Oc5ccccc5)c4)C(=O)[C@@H]3CC[C@@H]12 | 0.355 | 0.164 (inactive) | -0.153 (inactive) | -0.184 (inactive) | 1.15 | 0.951 (inactive) | -0.124 | -0.283 | 0.751 | -0.0302 | 0.517 | 0.132 | -0.209 | -0.991 (inactive) | 0.612 | -0.112 | 0.118 | 0.574 | 0.373 | 0.399 |
| CCOC(=O)NN=C1C[C@@H](O)[C@@H](O)[C@@H]2[C@@H]3C(=O)N(Cc4ccc5c(c4)OCO5)C(=O)[C@@H]3CC[C@H]12 | 0.667 | -0.126 (inactive) | 0.119 (inactive) | -0.6 (inactive) | 2.31 | 0.203 (inactive) | -0.289 | 0.303 | -0.578 | -0.0978 | 0.263 | -0.238 | -0.233 | 0.346 (inactive) | 0.0798 | -0.566 | -0.0894 | -0.199 | -0.108 | 0.0787 |
| C=CC1=C[C@H](O)[C@@H]2O[C@@H]2C12OCCCO2 | -0.12 | -0.532 (inactive) | 0.199 (inactive) | -0.138 (inactive) | -0.119 | -0.0339 (inactive) | -0.244 | 0.412 | -0.239 | 0.009 | 0.139 | -0.296 | -0.136 | 0.404 (inactive) | 0.351 | 1.03 | -0.547 | -0.0047 | -0.137 | 0.551 |
| CCOC(=O)NN=C1C[C@@H](O)[C@@H](O)[C@@H]2[C@@H]3C(=O)N(c4cccc(Oc5ccccc5)c4)C(=O)[C@@H]3CC[C@@H]12 | -0.037 | -0.73 (inactive) | 0.385 (inactive) | -0.869 (inactive) | 1.26 | 0.205 (inactive) | -0.335 | 0.918 | -0.362 | -0.163 | 0.933 | -0.27 | -0.187 | 0.0999 (inactive) | 1.13 | -0.652 | 0.164 | -0.329 | -0.313 | -0.237 |
